# Experimental data taken from the supplement of paper PMC10849652.
# The full data set covers some 7,900 targets. This sample favours those with a hit. About 0.6% of all pairs of compound and target were hits. A number with no mark means an inactive call.
# Columns and labels:
# Experiment in all cases: log2 fold change, soluble protein after heating vs DMSO (PISA); higher = thermal stabilisation; K562 cells, 10 uM, 30 min; active = over 0.2 and 3.5 SD of the protein, either way, in both replicates (recomputed)
# [1] = compound: CC[C@@H]1C(=O)N(C)c2cnc(Nc3ccc(C(=O)NC4CCN(C)CC4)cc3OC)nc2N1C1CCCC1
# Method in brief: (§1)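 Values are thermal stability changes relative to control samples and are taken from duplicates. They are stated as log2 fold changes. Before quantification by TMTpro 16plex LC-MS/MS with equalised channel sums, K562 cells at 2×10^6 cells/mL were treated with 10 μM compound for 30 min, heated in aliquots for 3 min across 48°C-58°C, pooled, extracted in PBS with 0.5% NP-40 at 4°C, and centrifuged at 21,000xg for 90 min to give the soluble supernatant.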
# volasertib = compound: CC[C@@H]1C(=O)N(C)c2cnc(Nc3ccc(C(=O)N[C@H]4CC[C@H](N5CCN(CC6CC6)CC5)CC4)cc3OC)nc2N1C(C)C [volasertib]
# Method in brief: as §1
# [2] = compound: CC[C@H](C)N1C=C(C2=C(C=C(C=C21)C3=CN=C(C=C3)N4CCNCC4)C(=O)NCC5=C(C=C(NC5=O)C)C)C
# Method in brief: as §1
# epoxomicin = compound: CC[C@H](C)[C@@H](C(=O)N[C@@H]([C@@H](C)O)C(=O)N[C@@H](CC(C)C)C(=O)[C@]1(CO1)C)NC(=O)[C@H]([C@@H](C)CC)N(C)C(=O)C [epoxomicin]
# Method in brief: as §1
# [3] = compound: CCn1c(C(=O)N(C2CC2)C2CC2)cc2c3c(ncn3C)c(Nc3cc(C)n(C)n3)nc21
# Method in brief: as §1
# [4] = compound: CCn1cc(-c2ccnc3[nH]c(-c4cccc(CN(C)C)c4)cc23)c(-c2ccc(NC(=O)N(C)C)cc2)n1
# Method in brief: as §1
# [5] = compound: CN(C)CC(=O)Nc1ccc2[nH]c(=O)c3ccccc3c2c1
# Method in brief: as §1
# rosiglitazone = compound: CN(CCOC1=CC=C(C=C1)C[C@H]2C(=O)NC(=O)S2)C3=CC=CC=N3 (racemic) [rosiglitazone]
# Method in brief: as §1
# [6] = compound: CN1C2=C(C3=C1C(=O)N(N=C3)CC4=CC(=CC=C4)N)SC(=C2)S(=O)C
# Method in brief: as §1
# [7] = compound: CN1CCC(CNc2ccc3ncc(-c4cccc(OC(F)(F)F)c4)n3n2)CC1
# Method in brief: as §1
# UniProt Q9NS93, sequence (Q9NS93 whole entry, looked up): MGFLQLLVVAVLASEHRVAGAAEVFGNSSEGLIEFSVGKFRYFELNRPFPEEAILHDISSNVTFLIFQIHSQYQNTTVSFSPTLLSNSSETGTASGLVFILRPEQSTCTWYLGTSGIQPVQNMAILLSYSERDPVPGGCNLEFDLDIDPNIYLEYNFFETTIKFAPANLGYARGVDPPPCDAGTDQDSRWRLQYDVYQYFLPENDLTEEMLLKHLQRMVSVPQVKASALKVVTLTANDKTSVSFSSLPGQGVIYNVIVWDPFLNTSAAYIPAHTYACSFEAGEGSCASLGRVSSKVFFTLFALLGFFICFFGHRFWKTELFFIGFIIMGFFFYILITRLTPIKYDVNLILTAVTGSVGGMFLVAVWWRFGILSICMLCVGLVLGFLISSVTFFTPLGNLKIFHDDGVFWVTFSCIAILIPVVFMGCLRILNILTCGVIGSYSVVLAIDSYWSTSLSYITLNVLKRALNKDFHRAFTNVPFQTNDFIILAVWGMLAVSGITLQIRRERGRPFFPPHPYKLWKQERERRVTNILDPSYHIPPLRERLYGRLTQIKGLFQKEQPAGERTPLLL
# UniProt Q9BTW9, sequence (Q9BTW9 whole entry, looked up): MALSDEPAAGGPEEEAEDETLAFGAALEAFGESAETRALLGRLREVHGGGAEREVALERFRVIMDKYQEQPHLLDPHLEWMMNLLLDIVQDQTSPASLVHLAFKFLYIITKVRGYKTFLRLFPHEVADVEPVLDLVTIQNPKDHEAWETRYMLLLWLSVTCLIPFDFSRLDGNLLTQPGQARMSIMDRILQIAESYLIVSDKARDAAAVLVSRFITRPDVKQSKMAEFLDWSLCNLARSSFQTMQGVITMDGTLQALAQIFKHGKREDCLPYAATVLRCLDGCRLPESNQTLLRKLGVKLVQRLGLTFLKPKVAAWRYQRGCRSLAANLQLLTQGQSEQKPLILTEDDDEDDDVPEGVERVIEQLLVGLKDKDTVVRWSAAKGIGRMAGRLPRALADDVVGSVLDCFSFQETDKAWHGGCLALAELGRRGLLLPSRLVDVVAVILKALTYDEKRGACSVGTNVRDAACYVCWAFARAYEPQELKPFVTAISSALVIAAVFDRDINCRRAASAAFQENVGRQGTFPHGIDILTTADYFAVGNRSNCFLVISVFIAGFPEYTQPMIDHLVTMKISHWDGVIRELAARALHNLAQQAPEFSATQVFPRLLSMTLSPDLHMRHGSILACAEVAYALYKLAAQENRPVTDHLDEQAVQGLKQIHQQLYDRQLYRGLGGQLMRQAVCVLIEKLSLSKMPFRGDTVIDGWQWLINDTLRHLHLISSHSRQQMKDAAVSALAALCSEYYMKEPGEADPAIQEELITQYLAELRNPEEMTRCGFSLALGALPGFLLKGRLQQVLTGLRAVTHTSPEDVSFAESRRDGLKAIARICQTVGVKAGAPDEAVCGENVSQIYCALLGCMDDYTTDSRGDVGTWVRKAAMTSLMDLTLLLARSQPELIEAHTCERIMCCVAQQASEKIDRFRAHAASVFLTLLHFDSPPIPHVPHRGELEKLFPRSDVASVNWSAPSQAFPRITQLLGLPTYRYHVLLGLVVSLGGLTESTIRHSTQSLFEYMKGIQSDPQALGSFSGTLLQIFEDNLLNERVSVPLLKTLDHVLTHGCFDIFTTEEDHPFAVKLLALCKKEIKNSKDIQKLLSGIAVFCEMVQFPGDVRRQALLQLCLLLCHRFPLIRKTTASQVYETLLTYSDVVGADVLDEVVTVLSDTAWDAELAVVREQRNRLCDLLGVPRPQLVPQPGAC
# UniProt Q5VWP2, sequence (Q5VWP2 whole entry, looked up): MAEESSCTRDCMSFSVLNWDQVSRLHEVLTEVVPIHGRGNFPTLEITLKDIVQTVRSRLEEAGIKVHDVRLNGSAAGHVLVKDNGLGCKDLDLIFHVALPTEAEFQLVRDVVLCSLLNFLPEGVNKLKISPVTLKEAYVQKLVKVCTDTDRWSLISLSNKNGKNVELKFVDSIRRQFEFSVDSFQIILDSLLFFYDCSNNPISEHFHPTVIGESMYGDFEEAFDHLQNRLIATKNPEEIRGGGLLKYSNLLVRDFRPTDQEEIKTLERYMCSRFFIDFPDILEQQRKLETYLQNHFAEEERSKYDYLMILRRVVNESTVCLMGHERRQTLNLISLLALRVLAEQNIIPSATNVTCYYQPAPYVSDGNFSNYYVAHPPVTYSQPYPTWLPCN
# UniProt Q8NEF9, sequence (Q8NEF9 whole entry, looked up): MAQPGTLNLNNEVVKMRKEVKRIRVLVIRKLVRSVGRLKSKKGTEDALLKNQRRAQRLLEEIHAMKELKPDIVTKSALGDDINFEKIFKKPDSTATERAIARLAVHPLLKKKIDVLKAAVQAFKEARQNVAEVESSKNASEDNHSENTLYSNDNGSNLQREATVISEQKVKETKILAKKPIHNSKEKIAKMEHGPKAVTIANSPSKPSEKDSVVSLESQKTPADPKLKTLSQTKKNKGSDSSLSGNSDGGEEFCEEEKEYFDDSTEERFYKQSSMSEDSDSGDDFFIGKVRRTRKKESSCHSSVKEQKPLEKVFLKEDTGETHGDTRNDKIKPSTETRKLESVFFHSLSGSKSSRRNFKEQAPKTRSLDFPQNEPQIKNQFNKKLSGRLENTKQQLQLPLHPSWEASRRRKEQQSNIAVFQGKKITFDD
# UniProt P55061, sequence (P55061 whole entry, looked up): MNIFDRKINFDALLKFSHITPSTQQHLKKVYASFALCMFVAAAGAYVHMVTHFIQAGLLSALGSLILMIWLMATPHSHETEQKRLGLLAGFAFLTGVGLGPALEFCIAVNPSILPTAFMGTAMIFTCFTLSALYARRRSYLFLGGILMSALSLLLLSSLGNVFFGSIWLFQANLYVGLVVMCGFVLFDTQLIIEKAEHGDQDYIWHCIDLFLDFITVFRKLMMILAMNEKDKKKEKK
# UniProt Q96BW9, sequence (Q96BW9 whole entry, looked up): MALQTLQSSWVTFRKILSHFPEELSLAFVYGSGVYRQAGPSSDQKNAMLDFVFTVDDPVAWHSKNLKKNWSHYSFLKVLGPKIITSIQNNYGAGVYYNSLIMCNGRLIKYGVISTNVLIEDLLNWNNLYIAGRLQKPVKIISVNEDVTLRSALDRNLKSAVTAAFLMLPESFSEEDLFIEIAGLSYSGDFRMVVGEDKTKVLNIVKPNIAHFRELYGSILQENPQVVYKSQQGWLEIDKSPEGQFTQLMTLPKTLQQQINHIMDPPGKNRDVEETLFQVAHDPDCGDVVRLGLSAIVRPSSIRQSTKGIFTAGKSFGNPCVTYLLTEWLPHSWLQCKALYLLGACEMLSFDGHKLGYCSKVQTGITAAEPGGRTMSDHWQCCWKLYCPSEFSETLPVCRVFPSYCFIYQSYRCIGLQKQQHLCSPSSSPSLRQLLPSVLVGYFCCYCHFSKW
# UniProt Q8N1S5, sequence (Q8N1S5 whole entry, looked up): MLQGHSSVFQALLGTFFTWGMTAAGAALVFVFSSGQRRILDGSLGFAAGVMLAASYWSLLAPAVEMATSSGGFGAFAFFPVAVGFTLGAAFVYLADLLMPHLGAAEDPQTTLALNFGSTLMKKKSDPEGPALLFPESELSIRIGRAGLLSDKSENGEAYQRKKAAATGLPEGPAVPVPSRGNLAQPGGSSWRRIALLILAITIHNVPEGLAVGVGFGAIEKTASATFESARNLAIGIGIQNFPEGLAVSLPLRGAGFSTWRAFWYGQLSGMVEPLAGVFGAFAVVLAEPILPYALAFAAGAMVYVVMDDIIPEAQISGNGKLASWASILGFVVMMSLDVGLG
# UniProt Q9BZD2, sequence (Q9BZD2 whole entry, looked up): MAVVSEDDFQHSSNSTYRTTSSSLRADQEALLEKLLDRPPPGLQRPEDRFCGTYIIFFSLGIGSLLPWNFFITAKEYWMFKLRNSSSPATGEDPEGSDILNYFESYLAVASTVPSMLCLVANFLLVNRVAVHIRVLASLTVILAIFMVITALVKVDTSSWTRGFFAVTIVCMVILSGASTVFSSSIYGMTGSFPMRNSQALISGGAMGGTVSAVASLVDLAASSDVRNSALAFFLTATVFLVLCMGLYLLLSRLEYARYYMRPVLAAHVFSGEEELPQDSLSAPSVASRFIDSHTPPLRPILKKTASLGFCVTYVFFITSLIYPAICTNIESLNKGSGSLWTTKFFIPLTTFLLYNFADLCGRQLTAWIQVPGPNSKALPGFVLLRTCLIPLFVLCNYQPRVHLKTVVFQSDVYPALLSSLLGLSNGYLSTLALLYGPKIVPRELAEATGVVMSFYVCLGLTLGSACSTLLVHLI
# UniProt Q99523, sequence (Q99523 whole entry, looked up): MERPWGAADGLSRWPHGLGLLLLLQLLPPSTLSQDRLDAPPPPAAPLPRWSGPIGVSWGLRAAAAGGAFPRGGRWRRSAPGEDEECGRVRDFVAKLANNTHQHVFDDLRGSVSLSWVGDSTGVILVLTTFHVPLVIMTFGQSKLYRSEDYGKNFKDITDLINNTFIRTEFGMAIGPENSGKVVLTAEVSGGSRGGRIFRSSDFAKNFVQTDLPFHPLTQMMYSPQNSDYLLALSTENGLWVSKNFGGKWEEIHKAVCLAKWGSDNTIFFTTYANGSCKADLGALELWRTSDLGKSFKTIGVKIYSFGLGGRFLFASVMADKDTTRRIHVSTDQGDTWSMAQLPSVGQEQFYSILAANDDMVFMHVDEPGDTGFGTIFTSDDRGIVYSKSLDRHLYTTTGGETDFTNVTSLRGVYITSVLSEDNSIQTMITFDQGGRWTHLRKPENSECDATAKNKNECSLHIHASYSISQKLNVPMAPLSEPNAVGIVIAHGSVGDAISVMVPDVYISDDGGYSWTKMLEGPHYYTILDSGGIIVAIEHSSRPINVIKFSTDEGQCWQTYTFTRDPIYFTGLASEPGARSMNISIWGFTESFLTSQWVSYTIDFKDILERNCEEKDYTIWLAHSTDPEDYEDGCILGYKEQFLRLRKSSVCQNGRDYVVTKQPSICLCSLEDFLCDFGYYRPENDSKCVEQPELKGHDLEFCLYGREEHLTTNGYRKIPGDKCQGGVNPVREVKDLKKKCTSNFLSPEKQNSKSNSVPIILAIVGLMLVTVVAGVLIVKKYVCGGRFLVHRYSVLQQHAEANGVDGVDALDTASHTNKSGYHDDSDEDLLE
Target,log2 fold change [1],log2 fold change (volasertib),log2 fold change [2],log2 fold change (epoxomicin),log2 fold change [3],log2 fold change [4],log2 fold change [5],log2 fold change (rosiglitazone),log2 fold change [6],log2 fold change [7]
STX17 (UniProt P56962),-0.273,-0.357 (active),-0.06,0.062,-0.067,0.011,-0.02,0.089,-0.126,-0.278
TANK (UniProt Q92844),0.057,-0.105,-0.064,-0.021,-0.074,0.074,-0.012,-0.012,-0.117,-0.072
STK26 (UniProt Q9P289),-0.017,-0.062,0.018,0.084,-0.003,-0.117,-0.033,0.068,0.014,-0.191
SRFBP1 (UniProt Q8NEF9),0.208,0.157,-0.094,-0.047,-0.088,0.049,,0.078,0.117,0.277
SPCS2 (UniProt Q15005),0.018,-0.006,0.02,0.091,-0.067,-0.009,0.038,0.029,-0.078,0.005
TIMM13 (UniProt Q9Y5L4),0.019,-0.048,0.027,0.213,0.024,0,-0.032,0.029,-0.094,0.237
TENT5C (UniProt Q5VWP2),-0.073,-0.038,0.005,,0.085,0.009,0.031,0.033,-0.066,-0.082
SNRPB2 (UniProt P08579),0.176,0.174,-0.069,-0.05,0.025,0.069,-0.063,-0.047,-0.008,0.098
SLC35F6 (UniProt Q8N357),-0.099,-0.053,0.087,0.021,0.11,,0.034,0.047,-0.029,
SLC29A3 (UniProt Q9BZD2),0.171,0.007,0.05,-0.048,0.047,,0.002,-0.049,-0.161,
SUN2 (UniProt Q9UH99),0.016,-0.064,0.01,0.045,0.006,-0.032,-0.012,0.033,0.015,0.057
TBP (UniProt P20226),0.087,0.073,0.095,-0.332,,,-0.227,-0.035,0.001,
TM7SF3 (UniProt Q9NS93),-0.136,-0.178,-0.074,,-0.006,,,-0.022,0.025,
SSBP4 (UniProt Q9BWG4),0,-0.056,-0.036,,-0.116,-0.009,,0.162,-0.238,0.036
SLC39A11 (UniProt Q8N1S5),0.102,0.071,0.007,,0,-0.136,-0.062,-0.007,-0.021,0.15
SRXN1 (UniProt Q9BYN0),-0.031,-0.083,0.027,0.069,,0.159,0.046,0.124,,-0.199
SORT1 (UniProt Q99523),-0.984 (active),-1.34 (active),-0.013,0.032,-0.028,0.007,0.003,0.008,-0.028,-0.582 (active)

Target,log2 fold change [1],log2 fold change (volasertib),log2 fold change [2],log2 fold change (epoxomicin),log2 fold change [3],log2 fold change [4],log2 fold change [5],log2 fold change (rosiglitazone),log2 fold change [6],log2 fold change [7]
TBCD (UniProt Q9BTW9),-0.061,-0.315 (active),0.074,-0.012,0.028,-0.002,0.033,0.016,-0.044,-0.094
SRCAP (UniProt Q6ZRS2),0.068,-0.207,-0.059,,0.066,-0.041,0.121,0.01,-0.001,-0.006
SLC35A1 (UniProt P78382),0.148,0.118,-0.034,0.018,-0.002,,-0.056,-0.013,-0.191,
TBC1D20 isoform 3 (UniProt Q96BZ9),0.273,-0.153,0.07,0.068,-0.111,0.028,0.04,-0.03,,0.046
TANGO6 (UniProt Q9C0B7),0.276,-0.375 (active),0.052,0.035,-0.165,,,0.037,0.006,
TM9SF2 (UniProt Q99805),-0.57 (active),-0.621 (active),-0.008,-0.034,0.033,-0.017,0.018,-0.052,-0.01,-0.182
TGFBR1 isoform 2 (UniProt P36897),-0.041,-0.179,-0.022,0.033,-0.049,-0.023,-0.028,0.122,0.021,0.076
ST3GAL2 (UniProt Q16842),-0.28,-0.562 (active),-0.053,-0.053,-0.038,0.062,0.005,0.011,-0.071,-0.474 (active)
TMBIM6 isoform 2 (UniProt P55061),-0.075,-0.061,-0.041,0.25,-0.055,,0.066,-0.046,-0.007,
SRSF4 (UniProt Q08170),0.091,-0.001,0.011,-0.175,-0.068,0.115,-0.09,-0.09,0.205,0.087
SLC38A2 (UniProt Q96QD8),0.035,0.004,-0.091,-0.078,0.084,,-0.022,0.002,-0.1,
SUN1 isoform 9 (UniProt O94901),0.13,0.018,-0.065,-0.021,0.027,0.135,0.002,,0.037,-0.111
TAF9 (UniProt Q16594),-0.028,0.095,-0.029,0.12,0.025,0.034,-0.021,-0.001,0.061,0.077
SRSF11 (UniProt Q05519),-0.088,-0.311 (active),0.074,0.047,-0.022,-0.072,0.02,0.006,-0.018,0.128
TAMM41 isoform 3 (UniProt Q96BW9),-0.209,-0.312 (active),-0.004,0.02,-0.02,0.022,0.013,0.005,-0.052,-0.362 (active)
SYNE2 isoform 2 (UniProt Q8WXH0),0.039,-0.025,-0.145,,-0.181,-0.274,-0.044,0.053,-0.021,-0.025
